Sampled rows, rich in hits. Any-hit rate of the full collection: about 3.6%.
Pf apPOL inh = Pf-apPOL DNA polymerase inhibition; AID 1794808; inhibition, % at 10 µM; Recombinant Pf-apPOL, molecular beacon fluorescence, 1.5 h; hit rate 0.25% among 210,000
mHTT CaM bind = inhibitors of human mutant huntingtin-calmodulin interaction; P42858; AlphaScreen His-mHTT/GST-CaM binding, luminescence; inhibition, % at 15 µM; hit rate 3.6% among 190,000; AID 1671202
Hits are given with their value; 0 = inactive; - = no result shown; ! = not active in a repeat. Rule as the data show it: active = inhibition above about 50%; inactive = the rest.

SMILES | Pf apPOL inh | mHTT CaM bind
COc1cc(C)c(S(=O)(=O)n2nnc3ccccc32)cc1C | 0 | 0
Cc1cccc(C(=O)Nc2ccc3c(c2)Sc2ncccc2C(=O)N3C)c1 | 0 | 65
Cc1cc(C)n2nc(SCC(=O)Nc3cccc(Cl)c3)nc2n1 | 0 | 0
COc1ccc(CC(=O)Nc2ccccc2)cc1OC | 0 | 0
CC(C)c1c(C(=O)N2CCN(C)CC2)c(C2CC2)nn1-c1ccccc1 | 0 | 0
CC(C)CC(=O)NC(c1ccc2c(c1)OCO2)c1ccc2cccnc2c1O (stereo unspecified) | 0 | 100
COc1cc(C(=O)Nc2cccc(NC(=O)c3ccccc3)c2)cc(OC)c1OC | 0 | 52
O=C(Nc1ccc(F)cc1)c1cnc(-c2ccc(F)cc2)nc1-c1ccncc1 | 88 | 0
O=C(Nc1ccc(Cl)cc1)c1cc(S(=O)(=O)NCc2ccccc2Cl)ccc1F | 84.2 | 0
CCN1CCC2(CC1)N=C(c1ccc(C)cc1)CC(c1cc(Br)ccc1O)N2 (stereo unspecified) | 0 | 65
COc1ccc(CCC(=O)NCCCOc2cccc3cccnc23)cc1 | 0 | 0
O=C1c2ccccc2S(=O)(=O)N1Cc1ccc(Cl)cc1Cl | 0 | 0
CC(C)N1CC=C2C(C#N)=C(N)C(C#N)(C#N)C(c3cccc(Br)c3)C2C1 (stereo unspecified) | 0 | 0
CCOc1cccc2cc(-c3nnc(Nc4ccc(F)cc4)s3)c(=O)oc12 | 0 | 0
COc1cc(C=C2Oc3c(ccc4c3CN(c3ccc5c(c3)OCO5)CO4)C2=O)cc(OC)c1OC | 0 | 59
COc1ccc(C=CC(=O)NCCC(O)c2ccoc2)cc1OC (stereo unspecified) | 0 | 0
O=C(c1ccccc1)N1CCCC(c2ccnc(Nc3cccc(F)c3)n2)C1 (stereo unspecified) | 0 | 72
Cc1nnc2c3ccccc3nc(N(C)Cc3ccccc3)n12 | 0 | 0
CCNc1nccc(N2CCC(CC(=O)N3CCN(c4ccccc4Cl)CC3)CC2)n1 | 0 | 0
CC(=O)N1CCc2[nH]c3ccc(C(=O)N4CCN(Cc5ccccc5)CC4)cc3c2C1 | 0 | 0
C=CCOc1ccc(/C=C2/C(=O)N(c3ccc(Cl)c(Cl)c3)N=C2C)cc1OC | 0 | 0
CCCc1cc(=O)oc2cc(O)ccc12 | 0 | 0
COc1cc(Br)c(/C=C/c2ccc3cccc(O)c3n2)cc1OC | 0 | 0
O=c1nc(N2CCOCC2)nc(N2CCOCC2)[nH]1 | 0 | 0
COCCCNC(=O)c1ccc(C(C)C)cc1 | 0 | 0
SMILES | Pf apPOL inh | mHTT CaM bind
Cc1[nH]n(-c2ccccc2)c(=O)c1C=Nc1c(C)[nH]n(-c2ccccc2)c1=O | 0 | 0
CCOc1nn(-c2nc(-c3cccc(OC)c3)cc(C(F)(F)F)n2)cc1[N+](=O)[O-] | 0 | 0
O=[N+]([O-])c1ccc(Sc2n[nH]c(C(F)(F)F)n2)nc1 | 0 | -
O=C(NC1CCCC1)N1c2ccccc2Sc2ccccc21 | 0 | 0
O=C(N1CCOCC1)C12CC3CC(CC(Cl)(C3)C1)C2 | 0 | 0
CCOc1ccc(-c2csc(Nc3ccccn3)n2)cc1 | 0 | 0
Cc1noc(C)c1-n1sc(=O)n(-c2ccc(F)cc2)c1=O | 73.3 | -
CC(Nc1cc(N2CCN(C(=O)c3ccco3)CC2)ccc1[N+](=O)[O-])c1ccccc1 (stereo unspecified) | 0 | 56
OCCn1c(-c2ccc(F)cc2)csc1=Nc1ccccc1 | 0 | 0
O=C1/C(=C/c2ccccc2F)Sc2ccccc21 | 0 | 58
CCN1c2cc(C)ccc2-n2cccc2C12CCN(C(=O)Nc1ccc(C)cc1)CC2 | 0 | 0
N#C/C(=C\c1c[nH]c2ccccc12)C(=O)Nc1cc([N+](=O)[O-])ccc1Cl | 0 | 0
Cc1ccc(CNc2ccc3c(c2)OCO3)c(C)c1 | 0 | 100
COc1ccc(-c2nc3cccnc3n2C2CCN(C(=O)CCc3ccccc3)C2)cc1 (stereo unspecified) | 0 | 86
O=[N+]([O-])c1ccc(N2CCOCC2)cc1SCc1ccco1 | 0 | 0
Cc1ccccc1C(=O)N1CCC2(C1)NCc1ccccc1NC2=NC(C)(C)C (stereo unspecified) | 0 | 0
O=C(NC(NCC1CCCO1)C(Cl)(Cl)Cl)c1ccco1 (stereo unspecified) | 97.2 | 0
CN(C)c1ccc(Nc2c([N+](=O)[O-])cc([N+](=O)[O-])c3cccnc23)cc1 | 0 | 87
O=C(Nc1ccccc1Cl)C(=O)NC1CCCC1 | 0 | 0
O=C(NCCn1cnc(-c2ccccc2)cc1=O)c1ccccc1Br | 0 | 0
CCN(CCCNS(=O)(=O)c1ccc(Cl)s1)c1cccc(C)c1 | 0 | 65
O=C(O)c1ccc(NC(CSCc2c(F)cccc2Cl)C(=O)O)c([N+](=O)[O-])c1 (stereo unspecified) | 0 | 0
Cc1cc[n+](C2C(c3ccc(Br)cc3)C(C#N)=C(S)NC2(O)C2CC2)cc1 (stereo unspecified) | 0 | 89
COc1ccc(-c2nc3cccnc3n2C2CCN(C(=O)NCc3ccc(F)cc3)C2)cc1 (stereo unspecified) | 0 | 77
CC1=CC(C)(C)N(C(=O)CSc2n[nH]c(-c3ccccc3)n2)c2ccc(C)cc21 | 0 | 0
SMILES | Pf apPOL inh | mHTT CaM bind
CCCCOc1ccc(CNC(=O)c2ccc3c(c2)nc2n3CCCC2)cc1 | 0 | 0
Cc1ccc(F)cc1NC(=O)CSc1cccc2cccnc12 | 0 | 0
Cc1ccc(C(=O)N2CCC(CC(=O)NCCCN(C)c3ccccc3)CC2)cc1 | 0 | 51
NC(=NO)c1ccc2nonc2c1 | 0 | -
O=C1NN(c2ccc(Cl)c(Cl)c2)C(=O)/C1=C/c1ccccc1 | 0 | 96
O=c1[nH]c(SCc2ccccc2Cl)nc2c1CN(Cc1ccccc1)CC2 | 0 | 0
CCCNC(=O)c1cc(=O)[nH]c2c(C)cccc12 | 0 | 0
COc1ccc(C(=O)N2CCc3cn(C)c4cccc(c34)C2)c(OC)c1 | 0 | 0
COc1cc(C(CCN2CCCCC2)c2c(OC)cc(OC)c3c(-c4ccccc4)cc(=O)oc23)cc(OC)c1OC (stereo unspecified) | 0 | 66.8
CCNCCNC(=O)c1c(O)c2cc(F)cc3c2n(c1=O)C(C)CC3 (stereo unspecified) | 0 | 98
COc1ccc(C=Nc2ccc3c(c2)nc(C)n3C)cc1 | 69 | 0
COc1cc(Br)c(CNCc2ccc3c(c2)OCO3)cc1OC | 0 | 0
CCOC(=O)CCC(=O)Nc1ccc2c(c1)CCCN2C(=O)c1ccccc1 | 0 | 0
COc1cccc(C(O)CN2CCN(c3ccccc3F)CC2)c1 (stereo unspecified) | 0 | 0
COC(=O)c1cc(Br)cc2ccccc12 | 63.5 | 0
